# Among all 52,000 compounds or so, about 4,300 (8.3%) were called active. No stated cut-off is given here; in the data, active means survival mostly below about 52% (no sharp cut-off); inactive means mostly above about 56%. The list comes from a sample in which actives are over-represented; it also holds similar structures and randomly drawn compounds.
# Test system: DeltatarO mutant
# Assay: growth inhibition of S. aureus wild type versus tarO mutant, primary screen, teichoic acid synthesis inhibitors, RN4220, OD600 (AID 463173)
# Conditions: OD600, 18 h, stronger effect = lower value, screened at 18.75 µg/mL (by protocol)
row,SMILES,survival
1,COc1cc(C2c3c(-c4ccccc4O)n[nH]c3C(=O)N2CCO)ccc1OCc1ccccc1 (stereo not drawn),77% (inactive)
2,c1ccc(OCCn2c(COc3ccccc3)nc3ccccc32)cc1,0% (active)
3,COCCCNc1c2c(nc3ccccc13)CCC2,125% (inactive)
4,CCN(CC)c1nn2c(=O)c(C(=O)NCCc3cccc(C)c3)cnc2s1,73% (inactive)
5,O=C(c1ccc2c(c1)N(Cc1ccc(F)cc1)C(=O)c1ccccc1S2(=O)=O)N1CCCCCC1,71% (inactive)
6,COc1cc(OC)c(NC(=O)C(C)n2nc(-c3ccc(C)c(C)c3)ccc2=O)cc1Cl (stereo not drawn),64% (inactive)
7,Cc1oc(-c2cccc(Cl)c2)nc1CN1CCCC(C(=O)NCCc2ccc(Cl)cc2)C1 (stereo not drawn),-6% (active)
8,Cc1ccccc1CNC(=O)c1cnc2sc(N3CCOCC3)nn2c1=O,68% (inactive)
9,Cc1ccc(Cl)cc1-n1c(=O)c2sc3ccccc3c2n(CC(=O)NC2CCCCC2)c1=O,77% (inactive)
10,CCc1nn(CCCC(=O)NCc2ccc(OC)c(OC)c2)c(=O)c2cc3occc3n12,79% (inactive)
11,CCCc1cnc2c(c1SCc1ccc(C(F)(F)F)cc1)c(=O)n(C)c(=O)n2C,54% (inactive)
12,Cc1cccc(NC(=O)C(Cc2ccccc2)n2cccc2)c1C (stereo not drawn),75% (inactive)
13,COc1ccc(NC(=O)Cn2nnc(C(=O)NCc3ccc4c(c3)OCO4)c2N)cc1,76% (inactive)
14,CCCCN(C)CCCNC(=O)c1cc(-c2ccc(Br)s2)nc2ccccc12,33% (inactive)
15,COc1ccc(CNC(=O)CCn2nc(C)c3c(C)n(-c4ccccc4)nc3c2=O)cc1OC,0% (active)
16,Cc1ccc(NC(=O)CSc2nnc(-c3ccc([N+](=O)[O-])cc3)o2)c(C)c1,73% (inactive)
17,COc1ccccc1CNC(=O)C1CCN(S(=O)(=O)c2cn(C)cn2)CC1,0% (active)
18,Cc1ccc2onc(CC(=O)N3CCN(c4cccc(C)c4C)CC3)c2c1,39% (active)
19,Cc1occc1C(=O)NN=C1c2ccccc2-c2ccccc21,69% (inactive)
20,COc1cccc(-c2nc(S(=O)(=O)c3ccccc3)c(N3CCCCC3)o2)c1,61% (inactive)
21,CSc1ncc(Cl)c(C(=O)Nc2nc3ccc(F)cc3s2)n1,98% (inactive)
22,CC1=C(C(=O)Nc2ccccc2C)C(c2cccnc2)n2nc(SCc3ccccc3F)nc2N1 (stereo not drawn),60% (inactive)
23,CC(=O)N1CCc2c(sc3c2c(=O)n(-c2ccccc2Cl)c(=O)n3Cc2cccc(C)c2)C1,74% (inactive)
24,COCCNC(=O)CCCn1c(SCc2ccccc2C)nc2c(sc3ccccc32)c1=O,97% (inactive)

row,SMILES,survival
1,Cc1cccc(C)c1NC(=O)Cn1cc(C(=O)C2CC2)c2ccccc21,67% (inactive)
2,CC(C)(C)NC(=O)CSc1nc(-c2ccc(F)cc2)cc(C(F)(F)F)n1,72% (inactive)
3,CCOc1ccc2nc(N3CCCC(C(=O)NCCc4ccc(Cl)cc4)C3)sc2c1 (stereo not drawn),48% (active)
4,CCCCNc1ccc(-c2nc(-c3ccccn3)no2)cc1[N+](=O)[O-],46% (active)
5,Cc1ccc(N2CCN(C(=O)c3cc(S(=O)(=O)N4CCCCC4)c[nH]3)CC2)c(C)c1,102% (inactive)
6,COc1ccc(C(=O)Nc2ccc(-c3nnc4n3CCCCC4)cc2)cc1OC,57% (inactive)
7,Cc1oc2ncn(CC(C)C)c(=O)c2c1C(=O)NCCCN(Cc1ccccc1)C(C)C,117% (inactive)
8,CCOC(=O)c1c(C)oc2nc(C)nc(NCCc3ccc(SC)cc3)c12,83% (inactive)
9,Cc1ccccc1Cn1nnc2c(=O)[nH]c(C3CCN(C(=O)c4ccccc4)CC3)nc21,17% (active)
10,Cc1ccc2ncc(S(=O)(=O)c3ccccc3)c(N3CCCCC3C)c2c1 (stereo not drawn),7% (active)
11,CC(C)(C)OC(=O)N1CCC(c2c(C(=O)NCc3ccco3)cnn2-c2ccccc2Cl)CC1,76% (inactive)
12,CCc1ccc(NC(=O)Cn2c(=O)c(-c3ccccc3NC(C)=O)nc3ccccc32)cc1,44% (active)
13,CC(C)c1cccc(C(C)C)c1NC1=NS(=O)(=O)c2ccccc21,76% (inactive)
14,CCc1ccc(NC(=O)c2sc3nc(C)c(Cl)c(C)c3c2NC(=O)c2ccccc2)cc1,76% (inactive)
15,Cc1cccc(OCC(=O)N(Cc2ccc(C(C)C)cc2)Cc2ccco2)c1C,49% (inactive)
16,Cc1ccc2c(c1)-c1c(cnn1CC(=O)N1CCN(c3cc(Cl)ccc3C)CC1)CO2,49% (inactive)
17,Cc1ccc(C2=Nc3ccccc3N(CC(=O)NCc3ccc(F)cc3)C(=O)C2)cc1C,90% (inactive)
18,CCC(=O)N1CCc2cc(Br)cc(S(=O)(=O)N3CCCC(C(=O)NCc4ccccc4)C3)c21 (stereo not drawn),107% (inactive)
19,CC1CCCN(S(=O)(=O)c2ccc(NC(=O)c3nc(SC(C)C)ncc3Cl)cc2)C1 (stereo not drawn),44% (active)
20,CCc1ccc2oc(-c3ccc(NC(=O)c4cccc(Cl)c4Cl)cc3)nc2c1,63% (inactive)
21,O=C1CCCc2c1cc(C(=O)N1CCOCC1)c(=O)n2-c1ccccc1,69% (inactive)
22,O=C(Nc1ccc2oc(-c3cccnc3)nc2c1)c1ccc(-c2ccc(OC(F)(F)F)cc2)o1,79% (inactive)
23,COc1cccc(-c2nc(CS(=O)(=O)CC(=O)NCCc3ccc(Cl)cc3)c(C)o2)c1,63% (inactive)
24,O=C(NCc1ccccc1)c1ccc2c(c1)sc1nc(-c3ccc(F)cc3)cn12,101% (inactive)

row,SMILES,survival
1,COC(=O)c1c(NC(=O)COc2ccc(OC)cc2)sc2c1CCC(C)C2 (stereo not drawn),66% (inactive)
2,OCCNc1nc2ccccc2n1CCOc1ccccc1,68% (inactive)
3,Cc1ccc(Sc2c(C)nn(C(=O)COc3ccc(F)cc3)c2C)cc1,92% (inactive)
4,Cc1c(C(=O)Nc2ccc(F)cc2)oc2ccc(S(=O)(=O)N3CCCCCC3)cc12,99% (inactive)
5,Cc1c(Cl)cccc1NC(=O)CC(c1cccs1)N1Cc2ccccc2C1=O (stereo not drawn),32% (active)
6,CCn1c2ccccc2c2cc(NC(=O)COc3ccc(C)cc3C)ccc21,-5% (active)
7,CNC(=O)c1ccc2nc(CCc3ccccc3)oc2c1,80% (inactive)
8,CCc1ccc(S(=O)(=O)c2nnn3c2nc(N2CCOCC2)c2sccc23)cc1,83% (inactive)
9,Cc1ccc(CNc2cc(C)nc3nc(-c4ccc(C)cc4)nn23)cc1,69% (inactive)
10,CCc1ccccc1NC(=O)CSc1nncn2c1cc1oc(C)cc12,62% (inactive)
11,COc1ccc(CNC(=O)c2cnc(N3CCCC3)nc2C)cc1,71% (inactive)
12,Cc1cc(NC(=O)C2CCCN(S(=O)(=O)c3cn(C)cn3)C2)ccc1Br (stereo not drawn),102% (inactive)
13,COC(=O)c1cc(NC(=O)[C@H](CCS(C)(=O)=O)N2Cc3ccccc3C2=O)cc(C(=O)OC)c1,86% (inactive)
14,CCn1cc(C(=O)N2CCN(c3cccc(Cl)c3)CC2)c2cc(OC)c(OC)cc2c1=O,54% (inactive)
15,O=C(CS(=O)(=O)Cc1ccccc1)Nc1ccc2c(c1)OCO2,69% (inactive)
16,Cc1ccc(NC(=O)CCS(=O)(=O)c2ccc3c(c2)oc(=O)n3C)c(Br)c1,80% (inactive)
17,Cc1nc2nc(SCC(=O)O)nn2c(C)c1Cc1c(F)cccc1Cl,93% (inactive)
18,Cc1ccc(NC(=O)CN2C(=O)COc3ccc(S(=O)(=O)Nc4ccccc4)cc32)c(C)c1,54% (inactive)
19,COc1ccc(-n2ccnc(NCc3cccs3)c2=O)cc1,20% (active)
20,Cc1ccc2nc(N3CCC(C(=O)N4CCN(c5cccc(Cl)c5)CC4)CC3)[nH]c2c1,68% (inactive)
21,Cc1cccc(N2CCN(C(=O)Nc3cn(CC(C)C)c(=O)c4ccccc34)CC2)c1C,69% (inactive)
22,Cc1nc2c(cnn2-c2ccccc2)c(=O)n1-c1ccccc1,73% (inactive)
23,CCc1ccc(NC(=O)C2CCN(c3nnc(-n4c(C)ccc4C)s3)CC2)cc1,79% (inactive)
24,COc1ccc(OC)c(NC(=O)CSc2cn(CC(=O)N3CCOCC3)c3ccccc23)c1,91% (inactive)

row,SMILES,survival
1,COc1cccc(NC(=O)Cn2c(=O)n(Cc3ccccc3)c(=O)c3ccccc32)c1,125% (inactive)
2,Cc1ccc(CSc2oc(-c3ccco3)nc2S(=O)(=O)c2ccc(C)cc2)cc1,62% (inactive)
3,COc1cccc(C(=O)N(Cc2nc(-c3ccc(Cl)cc3)no2)C(C)C)c1OC,66% (inactive)
4,Cc1nn2c(-c3ccco3)ccnc2c1-c1ccc(Cl)cc1,94% (inactive)
5,COC(=O)c1ccc(C2c3c(-c4ccccc4O)n[nH]c3C(=O)N2Cc2ccncc2)cc1 (stereo not drawn),90% (inactive)
6,Nc1nnc(SCc2ccccc2)s1,49% (active)
7,CCOc1ccc(NC(=O)Cn2c(=O)n(Cc3ccco3)c(=O)c3ccc(C(=O)NC4CCCC4)cc32)cc1,97% (inactive)
8,Cc1ccccc1NC(=O)c1c(C)oc2ccc(O)c(CN(C)Cc3ccccc3)c12,81% (inactive)
9,Cc1ccc(CN(C(=O)Nc2cccc(Cl)c2)c2ccccn2)cc1,40% (active)
10,CCCc1ccc(OC(C)c2nc(-c3ccc(-n4cccc4)cc3)no2)cc1 (stereo not drawn),52% (active)
11,Cc1ccc(CN(Cc2ccco2)c2cnc(S(C)(=O)=O)nc2C(=O)Nc2ccc(Br)cc2)o1,105% (inactive)
12,CCOc1ccc(NC(=O)Nc2ccc3snnc3c2)cc1,110% (inactive)
13,Cc1oc(-c2ccccc2Cl)nc1CS(=O)CC(=O)N1CCN(c2cccc(C(F)(F)F)c2)CC1 (stereo not drawn),131% (inactive)
14,Cc1cc(N(C)Cc2ccccc2)n2nc(-c3ccc(C(C)(C)C)cc3)nc2n1,39% (active)
15,CCOC(=O)c1ccc(NC(=O)c2sc3ccccc3c2Cl)cc1,67% (inactive)
16,COc1cc2ccccc2cc1C(=O)Nc1cccc(-c2nc3cc(C)c(C)cc3o2)c1C,45% (active)
17,O=C1c2[nH]nc(-c3ccccc3O)c2C(c2cccc(Br)c2)N1Cc1ccncc1 (stereo not drawn),85% (inactive)
18,CCOC(=O)c1c(C)[nH]c(C)c1S(=O)(=O)N1CCC(C(=O)Nc2ccc(C)c(N(C)C)c2)CC1,84% (inactive)
19,CCCCOc1ccccc1CC1C(=O)Nc2ccc(Br)cc21 (stereo not drawn),14% (active)
20,Cc1ccc(/C=C/c2onc(C)c2S(=O)(=O)N2CCC(C(=O)N3CCN(c4cc(C)ccc4C)CC3)CC2)cc1,87% (inactive)
21,Cc1ccc2c(c1)c(N1CCCC1=O)c(C(=O)Nc1ccc(F)cc1F)n2C,71% (inactive)

# From PubChem BioAssay AID463173 (ICCB-Longwood Screening Facility, Harvard Medical School, 2010)
